In PubChem BioAssay (NCATS):
Inconclusive results are not listed. A number with no mark means an inactive call. Active and inactive are the calls of the source. The call rests on the fitted dose curve; in most records, active means well fitted inhibition curve with a large enough effect; inconclusive means small, poorly fitted or top-dose-only effect; inactive means flat fitted curve, though single readings scatter.

test: Primary qHTS for inhibitors of nuclear receptor binding SET domain protein 2 (NSD2) in an isogenic RCH-ACV NSD2 p.E1099K mutant (9B) (AID 1645876); conditions: RCH-ACV (leukaemia line) NSD2 E1099K (9B) viability, CellTiter-Glo, 72 h; series mostly up to 44.9 µM; activity change, negative = viability loss: at the top concentration; further: nearly all actives have a fitted effect of over 70% in size
On the % scale 0 is the no-effect control and ±100 the full control effect; potency means the concentration at half of the fitted maximal effect.

SMILES	Potency	outcome	activity change, negative = viability loss
NC(=O)C1(N2CCCCC2)CCN(CCCN2c3ccccc3CCc3ccc(Cl)cc32)CC1	9.44 µM (active)	–	–
Cc1ccc2ccc(Cl)cc2n1	–	inactive	–
Cc1cc2nc3ccc(=[N+](C)C)cc-3sc2cc1N	1.33 µM (active)	–	–
CC(C)C(=O)OCc1cccc(OC(=O)[C@@H]2N3C(=O)[C@@H](NC(=O)Cc4ccccc4)[C@H]3SC2(C)C)c1	–	–	-20.2%
CC(=O)O[C@H]1CC[C@@]2(C)C(=CC[C@@H]3[C@@H]2CC[C@]2(C)C(C(C)=O)=CC[C@@H]32)C1	–	inactive	–
Cc1coc2ccccc2c1=O	–	–	8.59%
CN1CC[C@H](c2c(O)cc(O)c3c(=O)cc(-c4ccccc4Cl)oc23)[C@H](O)C1	0.0211 µM (active)	–	–
CC(C)=CCC/C(C)=C/CC/C(C)=C/CCC(=O)OC/C=C(\C)CCC=C(C)C	–	–	8.73%
Cc1nc(N)nc(N)c1-c1ccc(Cl)c(Cl)c1	0.266 µM (active)	–	–
CCCCCCCCCCCC[N+](C)(C)Cc1ccccc1	0.473 µM (active)	–	–
C/C(=N\O)[C@@H](C)NCC(C)(C)CN[C@H](C)/C(C)=N/O	–	–	-15.4%
CN1C(CSCC(F)(F)F)Nc2cc(Cl)c(S(N)(=O)=O)cc2S1(=O)=O (stereo not given)	–	–	-15.1%
CCCOc1ccc2c(c1)CC[C@@H]1[C@@H]2CC[C@]2(C)C(OC)CC[C@@H]12 (stereo not given in full)	–	inactive	–
Cc1cccc(C)c1NC(=O)c1ccc(N)cc1	–	–	8.13%
Cc1cnc(NS(=O)(=O)c2ccc(N)cc2)nc1	–	–	7.45%
O=P(O)(O)OCC(O)CO (stereo not given)	–	inactive	–
CCOC(=O)C(O)c1ccccc1 (stereo not given)	–	–	-6.2%
CC(=O)c1cc2ccccc2s1	–	–	-13.2%
O=C(Oc1ccccc1)c1ccccc1O	–	inactive	–
Cc1ccc(C(C)OC(=O)C2(C)CCC(C(=O)O)C2(C)C)cc1 (stereo not given)	–	–	-13.2%

SMILES	Potency	outcome	activity change, negative = viability loss
O=C(O)c1cn(C2CC2)c2cc(Cl)c(F)cc2c1=O	–	inactive	–
CC(C)CCCC(C)NCCC(C)C (stereo not given)	–	–	-2.31%
Cc1sccc1Br	–	–	6.6%
O=C1Nc2cc(Cl)ccc2Oc2ccccc21	–	–	-9.5%
Cc1ncc([N+](=O)[O-])n1C	–	inactive	–
C[C@H](CN1CCCC1)C(=O)c1ccc(C(F)(F)F)cc1	11.9 µM (active)	–	–
COc1cc2c(cc1OC)CN(C(=O)[C@H](C)N[C@@H](CCc1ccccc1)C(=O)O)[C@H](C(=O)O)C2	–	–	8.34%
CC(=O)Nc1ccn(C2COC(COC(=O)c3ccccc3)O2)c(=O)n1 (stereo not given)	10.6 µM (active)	–	–
CCCC(=O)Nc1ccc(O)c(C(C)=O)c1	–	–	2.65%
Nc1c2ccccc2nc2ccccc12	3.76 µM (active)	–	–
CCCC(=O)OCOC(=O)C1=C(C)NC(C)=C(C(=O)OC)C1c1cccc(Cl)c1Cl (stereo not given)	–	–	-16.1%
CN1[C@@H]2CC[C@H]1CC(NC(=O)n1c(=O)[nH]c3ccccc31)C2 (stereo not given in full)	–	inactive	–
CC(COc1ccccc1)NN (stereo not given)	–	–	-10.2%
CC(=O)c1ccc(O)c(C(N)=O)c1	–	–	-7.61%
CCN(CC)C(=O)C1CN2CCc3cc(OC)c(OC)cc3C2CC1OC(C)=O (stereo not given)	–	inactive	–
CCOc1c(N2CCOCC2)cnn(C)c1=O	–	inactive	–
CN1CCC(Nc2ncc3ncnc(Nc4ccc(F)c(Cl)c4)c3n2)CC1	15 µM (active)	–	–
CCOc1ccc(NS(=O)(=O)c2ccc(N)cc2)nn1	–	–	9.7%
Brc1ccccc1-c1ccccc1	–	–	9.89% [at 91.9 µM]
O=[N+]([O-])c1cncn1CCN1CCOCC1	inactive	–	–
